High-throughput results deposited in PubChem BioAssay by The Scripps Research Institute Molecular Screening Center.
AHR activator: activators of human aryl hydrocarbon receptor. P35869. AHR-responsive luciferase reporter cells, luminescence. 320,000 tested, 2.5% active. activation, % at 5 µM; in the data active means activation above about 47%;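 further: 0% = vehicle wells and 100% = reference agonist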
Target sequence (P35869 whole entry, looked up): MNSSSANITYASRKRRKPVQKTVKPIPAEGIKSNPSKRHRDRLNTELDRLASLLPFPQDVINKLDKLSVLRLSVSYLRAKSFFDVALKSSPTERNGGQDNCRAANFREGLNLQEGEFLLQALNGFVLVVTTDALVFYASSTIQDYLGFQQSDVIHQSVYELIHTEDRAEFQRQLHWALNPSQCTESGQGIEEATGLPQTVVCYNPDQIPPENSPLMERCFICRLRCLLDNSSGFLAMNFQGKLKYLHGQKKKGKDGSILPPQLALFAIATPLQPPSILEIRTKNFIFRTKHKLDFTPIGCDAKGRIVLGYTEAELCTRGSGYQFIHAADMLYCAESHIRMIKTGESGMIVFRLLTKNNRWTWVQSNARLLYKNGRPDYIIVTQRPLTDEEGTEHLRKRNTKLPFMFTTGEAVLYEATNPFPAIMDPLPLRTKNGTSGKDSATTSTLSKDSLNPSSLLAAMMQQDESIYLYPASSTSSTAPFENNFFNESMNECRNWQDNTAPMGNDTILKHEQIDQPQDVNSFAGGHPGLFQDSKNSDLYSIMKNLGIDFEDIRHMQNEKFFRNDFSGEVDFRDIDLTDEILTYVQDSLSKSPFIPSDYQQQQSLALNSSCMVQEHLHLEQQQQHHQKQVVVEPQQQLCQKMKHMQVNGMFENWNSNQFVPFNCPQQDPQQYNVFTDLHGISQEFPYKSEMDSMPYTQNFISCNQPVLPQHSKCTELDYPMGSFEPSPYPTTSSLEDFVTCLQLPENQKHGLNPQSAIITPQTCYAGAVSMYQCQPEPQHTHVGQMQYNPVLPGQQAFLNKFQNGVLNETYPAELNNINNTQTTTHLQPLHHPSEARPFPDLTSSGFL
DAX1 inh-1: DAX1 (NR0B1) inhibition, primary screen; AID 652010; inhibition, % at 6.8 µM; HEK293T StAR-luciferase reporter, SF-1/DAX-1 repression relief; 370,000 tested, 1.1% active;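 active means inhibition above the mean over all tested compounds plus 3 SD, cut at about 3.6% in these data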;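 further: 0% = DAX-1 cells with DMSO and 100% = cells lacking DAX-1 with DMSO; higher inhibition means more luminescence from relief of DAX-1 repression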
hcDAF-12 act: H. contortus DAF-12 activation, primary screen | activation, % at 6.8 µM | HEK293 hcDAF-12 lit1-tk-luc reporter, luminescence; 0% DMSO, 100% Δ7-dafachronic acid | AID 652067 | 370,000 tested, 1.4% active;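 active means activation above the mean of all tested compounds plus 3 SD, cut at about 5.5% in these data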;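 further: 100% = response to 3 µM Δ7-dafachronic acid high control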
DAX1 inh-2: inhibits human nuclear receptor DAX1. P51843. HEK293 Gal4-DAX1 luciferase reporter, luminescence. inhibition, % at 6.75 µM. 340,000 tested, 0.99% active. AID 504766;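 active means inhibition above the mean over all tested compounds plus 3 SD, cut at about 4.2% in these data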;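 further: 0% = DAX1-transfected cells with DMSO and 100% = empty-vector control cells with DMSO; inhibition shows as a rise in luminescence from relieved DAX1 repression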
ssDAF-12 act: activators of S. stercoralis DAF-12 nuclear receptor. HEK293 ssDAF-12/GRIP1 lit1-tk-luc reporter, luminescence; % of 3 µM dafachronic acid response. activation, % at 6.8 µM. 370,000 tested, 1% active;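 active means activation above the mean over all tested compounds plus 3 SD, cut at about 0.9% in these data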;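 further: 0% = DMSO-only wells and 100% = 3 µM delta7-dafachronic acid wells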
hgDAF12 agonist: hgDAF-12 agonism, primary luciferase screen. HEK293 GAL4-hgDAF12 UAS-luciferase reporter, agonist luminescence; normalized to butyrate control. 370,000 tested, 1.8% active. activation, % at 6.8 µM;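 active means activation above a cutoff set at the mean of all screened compounds plus 3 SD, cut at about 10% in these data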;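 further: 0% = DMSO wells and 100% = sodium butyrate wells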
* = called active by the depositor; · = not tested or not shown. Rows were chosen to be rich in hits. Some 5.7% of all compounds tested hit in one or more screens of this group.

SMILES | AHR activator | DAX1 inh-1 | hcDAF-12 act | DAX1 inh-2 | ssDAF-12 act | hgDAF12 agonist
Cc1c(/C=N/NC(=O)c2ccc(Br)o2)cnn1C | 14 | 1 | 6.2* | · | 0 | 9
CCC(C)c1ccc(NC(=O)c2ccco2)cc1 (stereo not drawn) | · | 3 | 3 | -4 | 0 | 11*
CCNc1ccc(C(=O)OCC(=O)NCCN2C(=O)CSC2=O)cc1[N+](=O)[O-] | 1 | 1 | 0 | 1 | -2 | 2
COc1ccc(C)cc1Nc1n[n+](-c2ccccc2)c(-c2ccc(NC(C)=O)cc2)s1 | 65* | 0 | 2 | -1 | -1 | 4
Cc1ccc(S(=O)(=O)NC(=O)Nc2cccc(S(=O)(=O)N(C)C)c2)cc1 | 0 | -2 | 1 | 0 | -1 | 2
C=CCNC(=O)CCc1nnc(C2(c3ccc(Cl)cc3)CCC2)o1 | 7 | 1 | 3 | 1 | -1 | 12*
Cn1c(N)c(C(=O)COC(=O)CNC(=O)c2ccccc2Cl)c(=O)n(C)c1=O | 0 | 0 | 0 | -1 | -2 | -1
CCCCn1c(/C=N/Nc2nc3ccccc3[nH]2)nc2ccccc21 | 73* | 0 | 4 | 1 | -1 | 2
CC1(C)CC(NC(=O)c2ccc(Cl)c(Cl)c2)CC(C)(C)N1 | 1 | 1 | 1 | 4.6* | -1 | 1
CC1Cc2ccccc2N1C(=O)CSc1ncccn1 (stereo not drawn) | 1 | 0 | 1 | 0 | -1 | 2
CCCS(=O)(=O)n1nc(-c2ccc(Br)cc2)cc1N | 58* | 0 | -1 | 0 | -1 | 5
COc1ccc(C(=O)Nc2cccc(/C(C)=N/NC(=O)c3ccc([N+](=O)[O-])c(C)c3)c2)cc1OC | 46 | -1 | 0 | 0 | -1 | 1
CC(NC(=O)C(C)N1CCN(Cc2ccccc2)CC1)c1ccc(F)cc1 (stereo not drawn) | -1 | 0 | -2 | -2 | 1 | 0
N#CC(C(=O)c1ccccc1)=C1SCCS1 | -3 | 0 | 1 | · | -1 | 1
CS(=O)(=O)N1CCN(Cc2cc(=O)n3ccsc3n2)CC1 | 0 | 0 | -1 | 5.2* | -2 | -1
Cc1cccc(CCNC(=O)c2cc3ccccn3n2)c1 | · | 1 | -2 | · | -1 | 6
O=C(CCS(=O)(=O)c1ccccc1)Nc1ncc([N+](=O)[O-])s1 | 3 | -1 | 0 | 0 | -1 | -1
O=C(Nc1nc(-c2ccccn2)cs1)c1ccc2c(c1)OCCO2 | 16 | 3.8* | 1 | 1 | 0 | 11*
Oc1ccc(C[C@H]2CNC(=S)N2C[C@H]2CCCN2C[C@H](Cc2ccccc2)N2C[C@H](Cc3ccccc3)N(CC3CCCCC3)C2=S)cc1 | · | 0 | -1 | · | -1 | 4
CC(C)NC(=O)C1C(c2ccc(C(F)(F)F)cc2)=Nc2ccccc2N1C(=O)c1ccccc1 (stereo not drawn) | · | 3 | 4 | · | 1.5* | 6
C[C@@H]1CN([C@H](C)CO)C(=O)c2cc(NC(=O)Nc3ccc(F)cc3)ccc2O[C@@H](C)CCCCO[C@@H]1CN(C)C(=O)CCCN(C)C | · | 1 | -1 | · | 0 | 0
Cc1nn(C)cc1/C=C/C(=O)c1cccs1 | -1 | 1 | 1 | 5.2* | 0 | 12*
Cc1[nH]c2ccccc2c1/C=C/c1nc2ccccc2c(=O)n1CCO | 52* | -2 | -1 | -3 | -1 | -1
CCCN1CCN(CCCNC(=O)c2cc3c(=O)n(C)c4ccccc4c3n2C)CC1 | 7 | 2 | 1 | 8.4* | -1 | 0
CCOCCCNc1ccc(N2C(=O)CCCC2=O)cc1[N+](=O)[O-] | 1 | 0 | -1 | 2 | -1 | -2
Cc1ccc(C(=O)Nc2ccc(N3CCCC3)cc2)cc1 | -4 | 2 | 1 | 0 | 0 | 12*
O=C(NCc1ccc(F)cc1)c1ccc2c(=O)n3c(nc2c1)CCCCC3 | -1 | -1 | 1 | 5.0* | -1 | -1
O=C1c2ccccc2C(c2nnnn2Cc2ccccc2)N1CCc1ccc(O)cc1 (stereo not drawn) | · | 2 | 0 | · | -1 | 2
O=C(Nc1cccc(-c2csc(Nc3ccc(Cl)cc3)n2)c1)c1cc([N+](=O)[O-])cc(C(F)(F)F)c1 | 56* | 1 | 1 | 2 | 0 | 0
CC(=O)Nc1sc(N/N=C\c2ccco2)nc1-c1cccs1 | 29 | 0 | 4 | 0 | 0 | 4
